PubChem BioAssay (Tox21)
Several values for one entry are separate records, joined by “and”; a condition that tells them apart may be missing. Identical values can stand only once. Inconclusive results are not listed. More than one record can exist for a structure, and the calls need not agree. Activity calls are given as the source filed them. Unless noted, the call rests on the fitted dose curve; in most records, active means well fitted curve in the direction sought with a large enough effect in the repeat runs; inconclusive means weak or mixed curves; inactive means no such curve, though single readings can be large; an effect the other way counts as inactive or inconclusive.

Assays:
[1] = target: Thyrotropin receptor (Homo sapiens) (UniProt P16473); assay: qHTS assay to identify small molecule antagonists of the thyroid stimulating hormone receptor (TSHR) signaling pathway (AID 1259385; calls by dose curve; further: nearly all actives have a fitted effect of over 20% in size)
Method in brief: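 TSHR-HEK293 cells (800/well) plated 18 h, then compounds with Ro20-1724 and TSH at 1.5 ng/mL final, 30 min at room temperature. cAMP quantified by HTRF (cAMP-d2/anti-cAMP-cryptate, 1 h); 15 concentrations in triplicate.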

[2] = qHTS assay to identify small molecule agonists of the estrogen receptor alpha (ER-alpha) signaling pathway in the presence of an antagonist - cell viability counter screen (AID 1259386);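 further: cells exposed to compounds for 22 h at 37 °C before the viability read; nearly all actives have a fitted effect of over 30% in size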; further: potency means the concentration at half of the fitted maximal effect
Method in brief: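 Steps: 5-day stripped-FBS culture; seed and incubate 24hr; add ICI-182,780 (10.0nM final); pin 15-point compound titration; incubate 22hr at 37C; add CellTiter-Fluor at 21hr; read fluorescence.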

[3] = target: Progesterone receptor (Homo sapiens) (UniProt P06401); assay: qHTS assay to identify small molecule agonists of the progesterone receptor (PR) signaling pathway (AID 1346784; calls by dose curve; further: nearly all actives have a fitted effect of over 30% in size; further: potency means the concentration at half of the fitted maximal effect)
Method in brief: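 Beta-lactamase reporter read-out: after 16 hr compound treatment at 37C and a further 2 hr at room temperature with LiveBLAzer B/G FRET substrate, fluorescence was measured in PR-UAS-bla HEK 293T cells grown in 2% charcoal-stripped serum.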

[4] = target: Progesterone receptor (Homo sapiens) (UniProt P06401); assay: qHTS assay to identify small molecule antagonists of the progesterone receptor (PR) signaling pathway (AID 1346795; active means well fitted inhibition curve with a large enough effect in the signal ratio in the repeat runs, not every such curve was filed as active; the % refers to the signal ratio; further: potency means the concentration at half of the fitted maximal effect)
Method in brief: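 Read-out is fluorescence from the LiveBLAzer B/G FRET substrate, cleaved by a UAS-controlled beta-lactamase in PR-UAS-bla HEK293T cells after 16 hr exposure to compound plus 1 nM promegestone (final), followed by 2 hr at room temperature.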

[5] = qHTS assay to identify small molecule antagonists of the progesterone receptor (PR) signaling pathway - cell viability counter screen (AID 1346798);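 further: HEK293T PR-UAS-bla cells stimulated with the agonist R5020; series mostly up to about 92 µM; nearly all actives have a fitted effect of over 50% in size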
Method in brief: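 HEK293T PR-UAS-bla, 2% charcoal-stripped FBS; 4 hr pre-plate; cpd + R5020, 16 h 37C; LiveBLAzer read first; then CellTiter-Glo 30 min RT, luminescence.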

[6] = qHTS assay to identify small molecule agonists of the progesterone receptor (PR) signaling pathway - cell viability counter screen (AID 1346799; calls by dose curve; further: nearly all actives have a fitted effect of over 45% in size)
Method in brief: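 Luminescence from CellTiter-Glo, added after the beta-lactamase FRET read in the same wells, gave cytotoxicity in PR-UAS-bla HEK293T cells treated with compounds for 16 hr at 37C.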

[7] = qHTS assay to identify small molecule antagonists of the TGF-beta/Smad signaling pathway - cell viability counter screen (AID 1346824); further: nearly all actives have a fitted effect of over 50% in size
Method in brief: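 SBE-bla HEK 293T cells, incubated overnight, then compound plus 0.25 ng/mL TGF-beta1 (stock added) for 5 hr at 37 C. Viability was read in the same wells by CellTiter-Glo luminescence after 30 min at room temperature.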

[8] = qHTS assay to identify small molecule agonists of the TGF-beta/Smad signaling pathway - cell viability counter screen (AID 1346829); further: top concentration of the series differs between compounds; nearly all actives have a fitted effect of over 45% in size
Method in brief: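 Same-well cytotoxicity: CellTiter-Glo added after the 2 hr room-temperature beta-lactamase substrate step, luminescence measured 30 min later; cells had 5 hr of compound at 37 C.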

[9] = qHTS assay to identify small molecule agonists of the TGF-beta/Smad signaling pathway (AID 1346859; active means well fitted activation curve with a large enough effect in the signal ratio in the repeat runs, not every such curve was filed as active; the % refers to the signal ratio; further: series mostly up to about 77 µM)
Method in brief: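 SBE-bla HEK 293T, 4,000 cells/well, plated o/n; cpd in DMSO, 5 hr, 37 C/5% CO2; B/G FRET substrate 2 hr RT; ex 405, em 460/530 nm.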

[10] = target: Thyrotropin-releasing hormone receptor (Homo sapiens) (UniProt P34981); assay: qHTS assay to identify small molecule antagonists of the thyrotropin-releasing hormone receptor (TRHR) signaling pathway (AID 1346877; active means well fitted inhibition curve with a large enough effect in the repeat runs, not every such curve was filed as active; further: series mostly up to about 51 µM)
Method in brief: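 Human TRHR in HEK293 cells; inhibition of the intracellular calcium rise triggered by 1 nM TRH was followed by fluorescence over 3 min. Compounds were run at 15 concentrations, three replicates each.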

Measured: Potency

Chain of Thyrotropin-releasing hormone receptor (Homo sapiens) (P34981 whole entry, looked up): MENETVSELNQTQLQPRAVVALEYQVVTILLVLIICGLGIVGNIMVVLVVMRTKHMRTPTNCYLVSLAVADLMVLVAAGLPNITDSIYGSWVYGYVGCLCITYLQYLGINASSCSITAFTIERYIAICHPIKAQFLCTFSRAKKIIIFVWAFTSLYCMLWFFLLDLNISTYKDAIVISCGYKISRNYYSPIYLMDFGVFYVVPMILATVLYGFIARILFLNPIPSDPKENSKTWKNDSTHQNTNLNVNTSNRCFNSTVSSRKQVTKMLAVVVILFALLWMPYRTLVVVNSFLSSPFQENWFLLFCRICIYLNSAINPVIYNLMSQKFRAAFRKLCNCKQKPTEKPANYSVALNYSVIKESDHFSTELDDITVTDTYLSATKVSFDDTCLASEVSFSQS
Chain of Thyrotropin receptor (Homo sapiens) (P16473 whole entry, looked up): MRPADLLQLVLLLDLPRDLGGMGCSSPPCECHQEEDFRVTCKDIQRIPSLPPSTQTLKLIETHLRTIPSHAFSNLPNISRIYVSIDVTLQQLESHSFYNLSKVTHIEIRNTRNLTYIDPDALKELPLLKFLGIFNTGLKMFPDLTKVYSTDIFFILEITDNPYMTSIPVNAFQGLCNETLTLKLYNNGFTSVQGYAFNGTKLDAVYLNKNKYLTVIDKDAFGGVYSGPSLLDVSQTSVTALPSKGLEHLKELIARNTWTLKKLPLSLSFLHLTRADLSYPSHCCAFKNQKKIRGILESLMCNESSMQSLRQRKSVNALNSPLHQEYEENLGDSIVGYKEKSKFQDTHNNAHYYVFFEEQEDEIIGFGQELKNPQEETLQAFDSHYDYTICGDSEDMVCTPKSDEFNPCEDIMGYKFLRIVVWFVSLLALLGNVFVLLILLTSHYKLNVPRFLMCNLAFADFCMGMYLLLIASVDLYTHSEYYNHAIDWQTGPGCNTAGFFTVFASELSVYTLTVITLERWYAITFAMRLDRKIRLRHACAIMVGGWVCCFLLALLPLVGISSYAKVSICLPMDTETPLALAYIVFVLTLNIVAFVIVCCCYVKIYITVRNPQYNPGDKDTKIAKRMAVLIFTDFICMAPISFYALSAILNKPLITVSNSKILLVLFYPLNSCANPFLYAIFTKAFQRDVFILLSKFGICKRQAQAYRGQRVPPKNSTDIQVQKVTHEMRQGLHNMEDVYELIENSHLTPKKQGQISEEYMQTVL
Chain of Progesterone receptor (Homo sapiens) (P06401 whole entry, looked up): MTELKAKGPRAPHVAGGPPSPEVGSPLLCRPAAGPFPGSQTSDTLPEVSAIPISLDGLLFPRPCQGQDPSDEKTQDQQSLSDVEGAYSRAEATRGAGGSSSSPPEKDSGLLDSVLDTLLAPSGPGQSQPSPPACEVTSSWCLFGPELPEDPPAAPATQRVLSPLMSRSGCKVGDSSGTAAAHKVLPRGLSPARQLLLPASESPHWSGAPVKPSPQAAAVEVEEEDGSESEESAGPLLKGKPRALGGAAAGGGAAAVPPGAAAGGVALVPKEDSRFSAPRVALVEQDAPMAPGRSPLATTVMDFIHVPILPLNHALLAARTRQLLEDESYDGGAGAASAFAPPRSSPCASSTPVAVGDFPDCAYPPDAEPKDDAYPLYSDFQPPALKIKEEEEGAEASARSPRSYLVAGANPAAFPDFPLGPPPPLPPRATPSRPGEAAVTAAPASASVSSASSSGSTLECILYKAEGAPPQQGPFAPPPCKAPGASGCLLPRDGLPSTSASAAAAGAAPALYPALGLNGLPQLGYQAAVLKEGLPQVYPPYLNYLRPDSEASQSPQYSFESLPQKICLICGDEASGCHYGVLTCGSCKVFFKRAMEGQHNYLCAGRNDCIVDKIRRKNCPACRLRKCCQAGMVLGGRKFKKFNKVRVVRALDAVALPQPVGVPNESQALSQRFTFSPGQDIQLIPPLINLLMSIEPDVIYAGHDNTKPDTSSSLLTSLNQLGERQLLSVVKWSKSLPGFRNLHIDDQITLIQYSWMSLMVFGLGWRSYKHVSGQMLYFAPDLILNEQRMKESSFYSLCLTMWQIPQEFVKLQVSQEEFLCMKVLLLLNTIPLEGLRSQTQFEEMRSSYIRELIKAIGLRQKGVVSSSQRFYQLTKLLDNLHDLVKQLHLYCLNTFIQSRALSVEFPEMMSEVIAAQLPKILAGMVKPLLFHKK

NC(=O)NNc1ccccc1
inactive: all assays above

O=S(=O)(O)c1cc(S(=O)(=O)O)c2c(N=Nc3ccccc3)c(O)ccc2c1
active: [2] 61.4 µM and 27.3 µM
not listed: [7]
inactive: all other assays above

CC(=O)[C@@]1(O)CC[C@H]2[C@@H]3CCC4=CC(=O)CC[C@]4(C)[C@H]3CC[C@@]21C
active: [3] 3.35 µM
not listed: [6] | [7]
inactive: all other assays above

CN(CCOc1ccc(CC2SC(=O)NC2=O)cc1)c1ccccn1 (stereo not given)
48.3 µM (active) and inactive: [4]
not listed: [3] | [10]
inactive: all other assays above

CCC(C)C=O (stereo not given)
inactive: all assays above

OC[C@@H](O)[C@H](O)[C@H](O)[C@@H](O)CO
not listed: [3] | [10]
inactive: all other assays above

CC(=O)CCc1ccccc1
not listed: [7] | [10]
inactive: all other assays above

Oc1ccc2ccccc2c1
active: [4] 48.6 µM
not listed: [7] | [10]
inactive: all other assays above

CCCCCC/C=C/CCCCCCCC(=O)O
inactive: all assays above

CC1=C(CC(=O)O)c2cc(F)ccc2/C1=C\c1ccc(S(C)=O)cc1 (stereo not given)
not listed: [3] | [9] | [10]
inactive: all other assays above

CCCCOCCOCCOC(=O)CCCCC(=O)OCCOCCOCCCC
inactive: all assays above

CC1=CC[C@H]2C[C@@H]1C2(C)C
inactive: all assays above

CCCCC/C=C\C/C=C\CCCCCCCC(=O)OC
not listed: [10]
inactive: all other assays above

C[C@@H](O)[C@H]1C(=O)N2C(C(=O)O)=C(S[C@@H]3CN[C@H](C(=O)N(C)C)C3)[C@H](C)[C@H]12
not listed: [10]
inactive: all other assays above

CC1Cc2ccccc2N1NC(=O)c1ccc(Cl)c(S(N)(=O)=O)c1 (stereo not given)
inactive: all assays above

OCCOCCOCCOCCO
not listed: [7]
inactive: all other assays above

CCCCCCCCCCCCOCC1CO1 (stereo not given)
not listed: [7]
inactive: all other assays above

CC(C)(C)C1CCC(O)CC1 (stereo not given)
inactive: all assays above

CC(=O)Nc1ccc(C(=O)O)cc1
not listed: [7]
inactive: all other assays above

CCc1ccccc1O
inactive: all assays above

CCCCCCCCCCC=CC1CC(=O)OC1=O (stereo not given)
not listed: [10]
inactive: all other assays above

O=c1c(-c2ccc(O)cc2)coc2cc(O)ccc12
not listed: [10]
inactive: all other assays above

COCC(=O)O
not listed: [7] | [10]
inactive: all other assays above

OC[C@@H](O)[C@@H](O)[C@H](O)[C@@H](O)CO
not listed: [10]
inactive: all other assays above

O=C(O)c1cc(-c2ccccc2)nc2ccccc12
not listed: [3]
inactive: all other assays above
